LAP4 TOR yeast – modulators of LAP4-GFP expression in yeast, primary screen, S. cerevisiae, multiplex flow cytometry, MLPCN library. GFP response vs DMSO, % at 10 µM. 3 h; median GFP as percent of DMSO wells. AID 2023, 2009. 0.34% of 320,000 active;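 active = GFP response vs DMSO above a set limit, about the screen mean plus 3 SD, cut at about 150% in these data; inconclusive = under 70 cell events counted for the yeast strain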
CIT2 TOR yeast – modulators of CIT2-GFP expression in yeast, primary screen, S. cerevisiae, GFP fusion, multiplex flow cytometry, MLPCN library. GFP response vs DMSO, % at 10 µM. S. cerevisiae CIT2-GFP strain, 3 h; 100 means same as DMSO wells. 0.065% of 320,000 active. AID 2029, 2009;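 active = GFP response relative to DMSO above a set limit, near the screen mean plus 3 SD, cut at about 150% in these data; inconclusive = Fewer than 70 cells measured for a yeast strain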;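 note: ratio of well median GFP fluorescence to mean of DMSO wells on the plate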
AGP1-GFP MLPCN – modulators of AGP1-GFP expression in yeast TOR pathway, primary screen, cell-based, multiplex flow cytometry, S. cerevisiae, MLPCN library. 3 h; GFP as percent of DMSO wells. GFP response vs DMSO, % at 10 µM. 0.02% of 320,000 active;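 active = GFP response relative to DMSO above a set limit, near screen average plus 3 SD, cut at about 150% in these data; inconclusive = fewer than 70 cells counted for the yeast strain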;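 note: median GFP channel fluorescence of the gated AGP1 strain per well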
RPL19A-GFP yeast – RPL19A-GFP expression modulators in yeast, primary screen, cell-based, S. cerevisiae, multiplex flow cytometry, MLPCN; S. cerevisiae RPL19A-GFP strain, 3 h; hits give low values; percent response vs DMSO, % at 10 µM; 0.3% of 330,000 active;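 active = percent response vs DMSO below 50%; inconclusive = fewer than 70 events counted for the yeast strain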;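 note: median channel GFP fluorescence of the barcoded RPL19A-GFP strain; ratio of sample median GFP to plate DMSO average so 100% = DMSO; lower means less RPL19A-GFP as with rapamycin TOR inhibition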
MEP2 TOR yeast – modulators of MEP2-GFP levels in yeast, primary screen, S. cerevisiae, multiplex flow cytometry, MLPCN library. S. cerevisiae MEP2-GFP strain, 3 h; 100% = DMSO control level. GFP response vs DMSO, % at 10 µM. 0.51% of 330,000 active. AID 2016, 2009;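 active = GFP response versus DMSO above a set limit, roughly screen mean plus 3 SD, cut at about 180% in these data; inconclusive = fewer than 70 cells counted for a yeast strain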;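 note: median GFP fluorescence of the barcode-gated MEP2-GFP cells per well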
Numbers without * were called inactive; ? = inconclusive; . = no result given; [ ] = remark or other dose. Compounds with a hit are over-represented: about 0.93% of the library has one in this group of screens.

SMILES | LAP4 TOR yeast | CIT2 TOR yeast | AGP1-GFP MLPCN | RPL19A-GFP yeast | MEP2 TOR yeast
COc1cccc(C(=O)Nc2ccc(NC(C)=O)cc2)c1 | 92 | 93 | 89 | 91 | 97
Cc1cc(C)c(S(=O)(=O)Nc2ccc(N(C)C)cc2)c(C)c1-n1cnnn1 | 86 | 86 | 90 | 92 | 91
Cc1cccn2c(=O)c3cc(C(=O)NC4CCCC4)c(=N)n(CC4CCCO4)c3nc12 (centres undefined) | 93 | ? | 85 | 57 | 549*[may fluoresce violet]
CCCCNC(=O)CCC(=O)Nc1ccc2nc(N3CCOCC3)cc(C)c2c1 | 97 | 91 | 99 | 95 | 98
c1ccc(Cn2c(-c3ccco3)nc3nc4ccccc4nc32)cc1 | 104 | 114 | 98 | 97 | 112
CCC(C)(C)NC(=O)C(c1cccs1)N(CC1CCCO1)C(=O)Cn1nnc2ccccc21 (centres undefined) | 87 | 97 | 97 | 95 | 195*
O=C1N(Cc2ccccc2)CCCC12CCCN(Cc1ccccc1)C2=O | 79 | ? | ? | 34*[may fluoresce violet] | 273*[may fluoresce violet]
CCOc1cc(C(=S)N2CCCCC2)ccc1OS(=O)(=O)c1ccc(Cl)cc1 | 209* | 73 | 72 | 79 | 82
CCc1cc(=O)oc2c(CNCc3ccccc3F)c(O)c(Cl)cc12 | 88 | ? | ? | 66 | 229*[may fluoresce violet]
COc1ccc(N=Cc2cc(Cc3ccccc3Cl)cc([N+](=O)[O-])c2O)cc1OC | 107 | 107 | 77 | 98 | 234*
O=C1CCCN1Cc1ccccc1 | 109 | 94 | 92 | 99 | 97
Cc1cc(=O)oc2cc(OC(C)C(=O)NC3CCCC3)ccc12 (centres undefined) | 157* | 102 | 99 | 86 | 193*
Cc1cc(Cl)ccc1C(=O)C1CCCN(C(=O)c2cnsn2)C1 (centres undefined) | 103 | 103 | 100 | 105 | 107
CCOC(=O)CC1COCCN1Cc1cn(C)nc1-c1ccccc1F (centres undefined) | 63 | ? | ? | 17*[may fluoresce violet] | 199*[may fluoresce violet]
Cc1cc(NC(=O)Cn2nc([N+](=O)[O-])c(Br)c2C)no1 | 109 | 96 | 104 | 99 | 97
O=C(NC1CCCCC1)C(c1ccc2ncccc2c1)N(Cc1ccc(F)cc1)C(=O)c1cccs1 (centres undefined) | 86 | 92 | 94 | 93 | 95
CNc1nc(-c2ccccc2)cc(C(F)(F)F)c1C#N | 91 | 103 | 23 | 75 | 220*
Cc1oc2cc(O)ccc2c(=O)c1Oc1ccccc1 | 104 | 104 | 100 | 101 | 101
COc1ccccc1NC(=S)NNC(=O)c1ccncc1 | 86 | ? | 18 | 51 | 191*[may fluoresce violet]
CCCC1=C(C(=O)OCC)C(c2cccnc2)n2nc(C)nc2N1 (centres undefined) | 103 | 104 | 103 | 93 | 91
COc1ccc(-c2nnc(SCC(=O)N(Cc3ccccc3)C(C)(C)C)o2)cc1OC | 146 | ? | ? | 10*[may fluoresce violet] | ?
O=C(CSCc1cccc(Br)c1)N=Nc1c(O)[nH]c2ccccc12 | 165* | 116 | 110 | 65 | 136
O=C(CSc1ccc(-c2ccccc2)nn1)N1CCCCC1 | 106 | 101 | 109 | 91 | 97
Cc1ccc(-c2cc(-c3ccc(C)o3)nc(N)c2C#N)cc1 | 133 | ? | . | 91 | 175*[may fluoresce violet]
CCN(CC)CCn1c(NS(=O)(=O)c2ccc(C)cc2)nc2ccccc21 | 100 | 99 | 101 | 95 | 97
CCOC(=O)c1cnc(-c2ccccc2)nc1Oc1cccc(Cl)c1 | 90 | ? | 24 | 65 | 196*[may fluoresce violet]
O=C(Cn1nc2sc3ccccc3n2c(=O)c1=O)c1ccc(Cl)cc1 | 103 | 89 | 95 | 96 | 94
CCNC(=S)/N=C(\N)Nc1nc(C)c2cc(C)ccc2n1 | 137 | ? | 22 | 46*[may fluoresce violet] | 87
CCOc1ccccc1CN1CCN(Cc2ccc(C)o2)CC1CCO (centres undefined) | 100 | 97 | 97 | 98 | 101
CCOc1ccccc1CN1CCN(CC2=Cc3cc(OC)ccc3OC2)CC1CCO (centres undefined) | 87 | ? | 29 | 51 | 205*[may fluoresce violet]

Screening data from PubChem BioAssay.
